From PubChem BioAssay
MARV entry inh = qHTS for inhibitors of binding or entry into cells for Marburg Virus. Marburg virus pseudotyped entry inhibition, cell reporter. Potency, µM (titrated, usually from 37.8 µM), inactives show at the top dose activity change, negative = inhibition, hits mostly inhibitors. hit rate 1.8% among 300,000; calls by dose curve; tested in HEK293 cells; note: potency is the fitted concentration of half-maximal effect
Lassa entry inh = qHTS for Inhibitors of binding or entry into cells for Lassa Virus. Potency, µM (titrated, usually from 37.9 µM), without a hit: top-dose activity change, negative = inhibition, most hits filed as inhibitors. hit rate 1.2% among 300,000. Lassa virus pseudotype entry inhibition, cell reporter; calls by dose curve; tested in HEK293 cells; note: potency is the fitted concentration of half-maximal effect; nearly all actives have a fitted effect of over 50% in size
FMDV antiviral = High Throughput Screening for Foot and Mouth Disease Virus Antivirals; FMDV antiviral cell-based qHTS; AID 1159524, 2015; hit rate 1.2% among 410,000; Potency, µM (series often up to 57.9 µM), for the others: at the top dose activity change, negative = inhibition, usual class: inhibitors; calls by dose curve; tested in HEK293T cells; note: read-out not given here; potency is the fitted concentration of half-maximal effect; nearly all actives have a fitted effect of over 45% in size
HCMV inh = qHTS Assay for inhibitors of the human cytomegalovirus (HCMV) | HFF cells, HCMV-luciferase reporter, 72 h; active compounds read low | activity change, negative = inhibition, % at 57.5 µM | hit rate 4.5% among 410,000; in the data active = activity change below about -60%; inconclusive = no clear call, values can overlap the other calls; inactive = above about -39%
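Cell-based, HFFs, 1000 cells/well, 16 h 37C; cpds in DMSO + HCMV-luc, MOI 1 PFU/cell; 72 h 37C; OneGlo luminescence after 5 min RT; norm. to buffer vs Salinomycin 10uM.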
HCV inhibitor = qHTS Assay for Inhibitors of Hepatitis C Virus (HCV). hit rate 3.4% among 340,000. Potency, µM (titrated, usually from 41.8 µM), for inactives: at the top dose activity change, negative = inhibition, most hits filed as inhibitors. Huh7.5.1 HCVcc-Cre infection, luciferase reporter, 44 h; active = well fitted inhibition curve with a large enough effect; inconclusive = small, poorly fitted or top-dose-only effect, or another doubt; inactive = no such curve, though single readings can be large or run the other way; note: potency is the fitted concentration of half-maximal effect
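Compounds are dispensed onto cells plated 4 h earlier at 1,000 per well, with HCVcc-Cre virus (about 0.5 moi) added next. Following 44 h of culture, luminescent signal is measured for 15 sec after 15 min with substrate at room temperature.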
An asterisk follows results filed as active; ? = inconclusive; / = not tested or not shown; ! = a repeat was not active; [ ] = dose if it differs, or a comment. Most compounds without a hit are left out; they make up all but 7.9% or so of the library. % is set by controls: 0 for no effect and ±100 for the full control effect.

SMILES	MARV entry inh	Lassa entry inh	FMDV antiviral	HCMV inh	HCV inhibitor
O=C(NCc1cccn1Cc1ccccc1)Nc1ccc(Br)cc1F	/	-23%[46.1 µM]	-11%	-83*	/
CCOc1ccc(C(=O)Nc2ccc(C(=O)N3CCOCC3)cc2)c(OCC)c1	-18%	1%	-7%	82	14µM*
CC(C)Sc1nc2c(c(=O)n(C)c(=O)n2C)n1Cc1ccc(Cl)cc1	-8%	-24%	?	-35	10µM*
Cc1ccc(O)c(NC(=O)c2cc(-c3cccs3)on2)c1	8.9µM*	-27%	34%	?	0%
Cc1nc(NC(=O)c2ccco2)sc1-c1csc(Nc2ccc(Cl)cc2)n1	/	/	0%	?	2.5µM*
CCCc1cc(C(=O)N/N=C/c2ccc(CC)s2)c2ccccc2n1	?	-9%	?	5	?
CC(C)Cc1ccc(C2=CSC3=NCCN23)cc1	?	?	-16%	22	11µM*
COc1cccc(C(C)(O)c2nc(-c3ccc(N(C)C)cc3)cs2)c1 (stereo unspecified)	/	/	-7%	-74*	/
Cc1cc(C)cc(NC(=O)CSc2oc(-c3ccco3)nc2S(=O)(=O)c2ccccc2)c1	-26%[46.1 µM]	?	-27%	2	/
CCN(C(=O)c1ccco1)c1nc(-c2ccc(OC)cc2)cs1	/	/	58%	92	22µM*
CN1CCN(C(=O)c2cc3nc(-c4ccccc4)cc(-c4ccccc4)n3n2)CC1	-19%	14%	73%	-2	11µM*
CCOC(=O)c1sc2nc(C)nc(Nc3ccc(OC)cc3)c2c1C	?	16%	-5%	-67*	-25%
COc1ccccc1C(=O)Nc1nnc(SCc2cc(=O)c3ccccc3[nH]2)s1	/	-29%[46.1 µM]	22µM*	-39	/
CCOC(=O)Cn1c(=O)oc2cc(S(=O)(=O)N3CCN(c4cccc(Cl)c4)CC3)ccc21	13%[46.1 µM]	0%[46.1 µM]	-13%	-21	/
Cc1c(C(=O)NCc2ccc3c(c2)OCCO3)sc(=O)n1Cc1ccc2c(c1)OCO2	/	/	-13%	?	/
O=C(Cc1ccccc1)N/N=C/c1ccccc1OCc1ccc(Cl)cc1	24%	-25%	8%	6	?
CC(C)c1c(C(=O)N2CCN(CCO)CC2)cnn1-c1nccc(-c2cccs2)n1	/	/	-5%	/	/
CC(C)(C)NC(=O)c1ccc2nc(CCc3ccccc3)oc2c1	/	-10%[46.1 µM]	27%	40	/
CCCCSC1=C(C#N)C(c2ccccc2C)CC(=O)N1 (stereo unspecified)	/	/	?	?	-5%
COc1cc(NC(=O)c2cc(C3CC3)nc3c2c(C)nn3-c2ccc(C)cc2)cc(OC)c1	/	6%[46.1 µM]	-18%	58	/
CC(C)(C)C1CCC(=NNc2nc3ccccc3[nH]2)CC1 (stereo unspecified)	?	12%[46.1 µM]	-14%	-23	-19%
COCCN1CCN(C(=O)c2cnn(-c3nccc(-c4ccccc4F)n3)c2-c2ccco2)CC1	/	/	0%	/	/
Cc1ccc(-c2cc(-c3ccc4c(c3)NC(=O)CO4)nc3c2COc2ccccc2-3)cc1	?	29%[46.1 µM]	-17%	-2	/
CCCCCOC(=O)c1ccc(NC(=O)c2ccco2)cc1	-13%	-18%	?	-17	1%
COc1ccc(-c2csc(C(C)(O)c3cccnc3)n2)cc1 (stereo unspecified)	/	/	0%	-69*	/
SMILES	MARV entry inh	Lassa entry inh	FMDV antiviral	HCMV inh	HCV inhibitor
COc1ccc(NC(=O)c2cc3c(s2)CCC(C)C3)cc1S(=O)(=O)N1CCOCC1 (stereo unspecified)	?	23µM*	28µM*	-100*	?
CC(=O)OC[C@H]1O[C@H](C/C=N/OC[C@@H](C)[C@H](OCc2ccccc2)C(C)C)C=C[C@@H]1OC(C)=O	-10%[14.2 µM]	/	/	/	/
COc1ccc([N+](=O)[O-])cc1NC(=O)c1cccs1	1%[46.1 µM]	-2%[46.1 µM]	-2%	?	11µM*
O=C(N1CCN(CCO)CC1)N1c2ccccc2C=Cc2ccccc21	?	2%	2%	91	-2%
O=C(/C=C/c1ccco1)Nc1ccc(S(=O)(=O)N2CCOCC2)cc1	4%	-15%	5%	-18	3.5µM*
Cc1ccc(C)c(-n2c(-c3ccc(Br)cc3)csc2=NC(=O)c2ccccc2F)c1	1.3µM*	?	-22%	-27	3.2µM*
COc1ccc(C=CNC(=O)Cc2ccc(OC)c(OC)c2)cc1	24%[14.2 µM]	/	/	/	/
CCOC(=O)C(=Cc1ccc(Br)cc1)C(=O)OCC	?	?	22µM*	-100*	?
Cc1ccc(NC(=O)N2CCC(CN3CCCCC3)CC2)c(Cl)c1	/	19%[46.1 µM]	-2%	1	/
CC(=O)c1ccc(NC(=O)c2ccc3c(=O)n4c(nc3c2)CCCCC4)cc1	/	/	?	-31	?
COc1ccc(-c2cc3cc(OC)c(OC)cc3c(C)n2)cc1	-16%[46.1 µM]	-2%	30%	14	14µM*
COc1ccc(/C=N/Nc2ncc(C(F)(F)F)cc2Cl)cc1OC	13µM*	3%	-14%	-31	?
CCC(=O)c1ccc(OCc2ccc(C(=O)OC)cc2)cc1	10µM*	?	?	70	6%
CCc1ccc(NC(=O)Cn2ccn(-c3ccc(OC)cc3)c(=O)c2=O)cc1	/	7%[46.1 µM]	10%	?	/
CCOCc1c(C(=O)Nc2ccc3nc(N4CCOCC4)sc3c2)oc2ccccc12	?	?	20µM*	44	?
Cc1ccc(NCSc2ccc(Cl)cc2)cc1	9%[46.1 µM]	20%[46.1 µM]	28%	52	10µM*
COc1ccc(-c2nn3ncccc3c2-c2ccnc(Nc3cccc(C(F)(F)F)c3)n2)cc1	/	25µM*	/	/	/
COc1ccc(-c2nc3cc(F)ccc3cc2CN(C(=O)c2ccc3c(c2)OCO3)C2CC2)cc1	/	/	-9%	/	/
O=C(CCC1CCCN(C(=O)c2ccco2)C1)NCc1ccccc1F (stereo unspecified)	0%[46.1 µM]	?	-2%	48	-6%
